The record followed here is PubChem BioAssay (NCATS).

Inconclusive results are not listed. Calls of active or inactive are those of the source. The call rests on the fitted dose curve; in most records, active means well fitted curve in the direction sought with a large enough effect; inconclusive means small, poorly fitted or top-dose-only effect, or another doubt; inactive means no such curve, though single readings can be large; an effect the other way counts as inactive or inconclusive.

Experiment [1] is described as follows: qHTS Assay for Identification of Small Molecule Agonists for Thrombopoietin (TPO) Signaling Pathway (AID 917). The method, boiled down:
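Activators of TPO signaling were sought in murine Ba/F3 cells transfected with the human receptor, using a luciferase gene driven by the Glycoprotein IIb promoter; 24-hr compound exposure at 37 C alongside 26 pM TPO, in IL-3-free medium.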
(In general: In qHTS, concentration-response curves come from the screen itself.)

A further experiment relates to 7G8. Put plainly: qHTS profiling for inhibitors of Plasmodium falciparum proliferation (AID 504749). Further: nearly all actives have a fitted effect of over 60% in size. Further: potency means the concentration at half of the fitted maximal effect. The settings on record: P. falciparum in erythrocytes, SYBR Green DNA, 72 h; series mostly up to 12.8 µM. The method, boiled down:
(§1)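 P. falciparum-infected erythrocytes (0.3% parasitemia, 2.5% hematocrit) incubated with compound 72 h at 37 C, 5% CO2. Parasite DNA detected by SYBR Green after lysis, overnight at room temperature; normalised to 0.29 uM artemisinin and DMSO.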

The subject of another experiment is ATS95. The experiment is described as above. Conditions: P. falciparum in erythrocytes, SYBR Green DNA, 72 h; series mostly up to 12.8 µM. The essentials:
as §1

The test system of another experiment is C2A. The experiment is described as above. The settings on record: P. falciparum in erythrocytes, SYBR Green DNA, 72 h; series mostly up to 12.8 µM. The essentials: as §1
The test system of a further experiment is CP217. Described as above. The settings on record: P. falciparum in erythrocytes, SYBR Green DNA, 72 h; series mostly up to 12.8 µM. The method, boiled down: as §1
The subject of the next experiment is CP237. Described as above. The settings on record: P. falciparum in erythrocytes, SYBR Green DNA, 72 h; series mostly up to 12.8 µM. The method, boiled down:
as §1

In another experiment the test system is CP252. Described as above. The settings on record: P. falciparum in erythrocytes, SYBR Green DNA, 72 h; series mostly up to 12.8 µM. The essentials: as §1
The next experiment deals with CP268. Described as above. The settings on record: P. falciparum in erythrocytes, SYBR Green DNA, 72 h; series mostly up to 12.8 µM. The essentials:
as §1

The subject of the next experiment is CP269. The description is as above. The settings on record: P. falciparum in erythrocytes, SYBR Green DNA, 72 h; series mostly up to 12.8 µM. The essentials:
as §1

Another experiment concerns CP286. The description is as above. Conditions: P. falciparum in erythrocytes, SYBR Green DNA, 72 h; series mostly up to 12.8 µM. The essentials: as §1
Another experiment deals with CP291. The description is as above. Conditions: P. falciparum in erythrocytes, SYBR Green DNA, 72 h; series mostly up to 12.8 µM. The essentials:
as §1

In a further experiment the test system is CP305. The experiment is described as above. Conditions: P. falciparum in erythrocytes, SYBR Green DNA, 72 h; series mostly up to 12.8 µM. The essentials: as §1
The next experiment concerns CP335. Described as above. The settings on record: P. falciparum in erythrocytes, SYBR Green DNA, 72 h; series mostly up to 12.8 µM. The essentials: as §1
Another experiment deals with DFO2036. The experiment is described as above. The settings on record: P. falciparum in erythrocytes, SYBR Green DNA, 72 h; series mostly up to 12.8 µM. The essentials: as §1
In another experiment the test system is DIV30. The description is as above. Conditions: P. falciparum in erythrocytes, SYBR Green DNA, 72 h; series mostly up to 12.8 µM. The method, boiled down: as §1
For the next experiment, the system named is ECU. The experiment is described as above. Conditions: P. falciparum in erythrocytes, SYBR Green DNA, 72 h; series mostly up to 12.8 µM. The essentials: as §1
In a further experiment the test system is HB3. Described as above. The settings on record: P. falciparum in erythrocytes, SYBR Green DNA, 72 h; series mostly up to 12.8 µM. The method, boiled down: as §1
The subject of a further experiment is P94_40. The experiment is described as above. The settings on record: P. falciparum in erythrocytes, SYBR Green DNA, 72 h; series mostly up to 12.8 µM. The method, boiled down:
as §1

The subject of the next experiment is PC26. The description is as above. The settings on record: P. falciparum in erythrocytes, SYBR Green DNA, 72 h; series mostly up to 12.8 µM. The method, boiled down: as §1
The next experiment relates to TAB165. Described as above. Conditions: P. falciparum in erythrocytes, SYBR Green DNA, 72 h; series mostly up to 12.8 µM. The method, boiled down: as §1

`CN(C)CC[C@@H](c1ccccc1)c1ccccn1`: the outcome in experiment [1] was inactive.

On to `C[n+]1ccccc1/C=N\O`, for which the Potency entry with 7G8, with ATS95, with C2A, in the experiment with CP217, in the experiment with CP237 and with CP252 was “inactive” each time. The Potency result with CP268, in the experiment with CP269, with CP286, in the experiment with CP291, with CP305 and in the experiment with CP335 was “inactive” each time. In addition, the Potency entry in the experiment on DFO2036, in the experiment with DIV30, in the experiment on ECU, with HB3, in the experiment with P94_40 and in the experiment with PC26 was “inactive” in each case. For the same compound, in the experiment with TAB165, the Potency entry is “inactive”.

As for `CCN(CC)CCC[C@H](C)Nc1ccnc2cc(Cl)ccc12`, the result in experiment [1] was inactive. In addition, the Potency in the experiment with 7G8 was 1 µM (active); in the experiment with ATS95 it was 10 µM (active); in the experiment with C2A it was 3.55 µM (active); in the experiment with CP237, 4.47 µM (active); in the experiment on CP268 it was 4.26 µM (active); in the experiment on CP269, 9.53 µM (active). For the same compound, the Potency in the experiment on CP286 was 3.16 µM (active); in the experiment on CP291, 3.38 µM (active); with CP305, 2.69 µM (active); in the experiment with CP335, 12 µM (active); with DFO2036 it was 3.98 µM (active); in the experiment on DIV30, 6.75 µM (active). The Potency in the experiment with ECU is 2.24 µM (active); with HB3 it was 0.316 µM (active); with P94_40 it was 5.01 µM (active); in the experiment with PC26 it was 4.78 µM (active); in the experiment with TAB165 it was 5.62 µM (active).

For `C[C@@H](CN(C)C)CN1c2ccccc2CCc2ccccc21`, the Potency result with ATS95, in the experiment on C2A, in the experiment with CP217, in the experiment on CP252, in the experiment on CP268 and in the experiment on CP286 was “inactive” each time. The Potency result in the experiment on CP291, in the experiment on CP305, with CP335, with DFO2036, in the experiment on ECU and in the experiment on HB3 was “inactive” each time. Moreover, the Potency entry with TAB165 was “inactive”.

With `CC1(C)O[C@@H]2C[C@H]3[C@H]4C[C@H](F)C5=CC(=O)C=C[C@@]5(C)[C@@H]4[C@H](O)C[C@]3(C)[C@]2(C(=O)CO)O1`, the Potency entry with 7G8, in the experiment on ATS95, in the experiment on C2A, in the experiment on CP217, with CP237 and in the experiment on CP252 was “inactive” throughout. The Potency result in the experiment with CP268, in the experiment with CP269, in the experiment with CP286, in the experiment on CP291, in the experiment on CP305 and with CP335 was “inactive” throughout. Also, the Potency entry in the experiment with DFO2036, in the experiment on DIV30, in the experiment with ECU, in the experiment on HB3, with P94_40 and in the experiment with PC26 was “inactive” each time. Further, the Potency entry in the experiment with TAB165 was “inactive”.

In the case of `NC(N)=NC[C@@H]1COC2(CCCCC2)O1`, the Potency result with 7G8, in the experiment on ATS95, in the experiment with C2A, in the experiment with CP217, in the experiment with CP237 and in the experiment with CP252 was “inactive” throughout. The Potency entry in the experiment on CP268, in the experiment with CP269, in the experiment with CP286, in the experiment on CP291, in the experiment with CP305 and in the experiment on CP335 was “inactive” throughout. The Potency entry in the experiment with DFO2036, with DIV30, in the experiment with ECU, in the experiment with HB3, with P94_40 and in the experiment on PC26 was “inactive” throughout. The Potency result with TAB165 was “inactive”.

With `CC(=O)Nc1c(I)c(C(=O)N[C@H]2[C@@H](O)[C@H](O)[C@H](CO)O[C@@H]2O)c(I)c(N(C)C(C)=O)c1I`, the Potency entry in the experiment on 7G8, in the experiment with ATS95, with C2A, in the experiment with CP217, with CP237 and with CP252 was “inactive” in each case. Also, the Potency result with CP268, in the experiment with CP269, with CP286, in the experiment with CP291, in the experiment on CP305 and with CP335 was “inactive” in each case. Also, the Potency entry in the experiment with DFO2036, with DIV30, in the experiment on ECU, with HB3, in the experiment with P94_40 and in the experiment with PC26 was “inactive” each time. Also, the Potency entry in the experiment on TAB165 was “inactive”.

`O=C(O)/C=C\c1ccc(Cn2ccnc2)cc1`: the Potency entry in the experiment with 7G8, in the experiment on ATS95, in the experiment with C2A, in the experiment on CP217, in the experiment on CP237 and with CP252 was “inactive” throughout. Moreover, the Potency result in the experiment on CP268, in the experiment with CP286, in the experiment with CP291, in the experiment with CP305, in the experiment with CP335 and in the experiment with DFO2036 was “inactive” in each case. Moreover, the Potency result in the experiment on DIV30, in the experiment with ECU, with HB3, in the experiment on P94_40, with PC26 and in the experiment on TAB165 was “inactive” in each case.

`COCCc1ccc(OC[C@H](O)CNC(C)C)cc1`: in experiment [1], the outcome was inactive. Further, the Potency entry with 7G8, in the experiment with ATS95, in the experiment on C2A, in the experiment with CP217, with CP237 and in the experiment on CP252 was “inactive” in each case. Moreover, the Potency result with CP268, in the experiment with CP269, with CP286, with CP291, with CP305 and in the experiment with CP335 was “inactive” each time. The Potency result in the experiment on DFO2036, in the experiment with DIV30, in the experiment on ECU, in the experiment with HB3, with P94_40 and with PC26 was “inactive” throughout. Besides, the Potency entry with TAB165 was “inactive”.

On to `CCN(CC)CC#CCOC(=O)[C@@](O)(c1ccccc1)C1CCCCC1`, for which the values for the Potency with 7G8 and in the experiment on ECU were 8.91 µM (active) and 12.6 µM (active), respectively. Further, the Potency entry in the experiment with CP252 and in the experiment with HB3 was “inactive” in each case.

On to `C[C@@H]1COc2c(N3CCN(C)CC3)c(F)cc3c(=O)c(C(=O)O)cn1c23`, for which the call in [1] was inactive. For the same compound, the Potency result in the experiment on 7G8, in the experiment with ATS95, in the experiment with C2A, in the experiment with CP217, in the experiment on CP237 and in the experiment with CP252 was “inactive” in each case. The Potency result with CP268, in the experiment with CP269, in the experiment with CP286, with CP291, in the experiment on CP305 and in the experiment with CP335 was “inactive” throughout. Further, the Potency result in the experiment with DFO2036, with DIV30, with ECU, with HB3, in the experiment with P94_40 and in the experiment with PC26 was “inactive” each time. Further, in the experiment on TAB165, the Potency entry was “inactive”.

`CN(C)CCO[C@](C)(c1ccccc1)c1ccccn1`: the call in experiment [1] was inactive.

Take `CN(C)[C@H]1C(=O)C(C(=O)NCN2CCCC2)=C(O)[C@]2(O)C(=O)C3=C(O)c4c(O)cccc4[C@@](C)(O)[C@H]3C[C@@H]12`: the Potency entry with 7G8, in the experiment with ATS95, in the experiment on C2A, in the experiment with CP217, with CP237 and in the experiment with CP252 was “inactive” throughout. Moreover, the Potency result with CP268, in the experiment on CP269, with CP286, in the experiment with CP291, in the experiment on CP305 and with CP335 was “inactive” in each case. The Potency result with DFO2036, in the experiment with DIV30, in the experiment on ECU, with HB3, in the experiment with P94_40 and in the experiment on PC26 was “inactive” in each case. For the same compound, in the experiment on TAB165, the Potency entry is “inactive”.

Consider `C[C@@H](C(=O)O)c1ccc(C(=O)c2cccs2)cc1`, for which the Potency entry in the experiment with 7G8, in the experiment with ATS95, in the experiment with C2A, with CP217, in the experiment on CP237 and in the experiment with CP252 was “inactive” each time. Moreover, the Potency result with CP268, with CP269, in the experiment with CP286, with CP291, in the experiment on CP305 and with CP335 was “inactive” throughout. The Potency entry with DFO2036, in the experiment on DIV30, in the experiment with ECU, in the experiment on HB3, in the experiment on P94_40 and in the experiment with PC26 was “inactive” throughout. For the same compound, in the experiment with TAB165, the Potency entry is “inactive”.
